Compound activity as filed in PubChem BioAssay.
Compounds with a hit are over-represented: about 27% of the library has one in this group of screens.
CYP2C19 inh – inhibitors of human CYP2C19. CYP2C19 Supersomes, luciferin-H EGE luminescence, 30 min. inhibition, % at 5 µM. 96,000 compounds, 21% hits;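 active means CYP2C19 inhibition above a set limit at 5 µM in the primary screen, cut at about 50% in these data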
CYP2C9 activ – activators of human CYP2C9; 96,000 compounds, 1.4% hits; recombinant CYP2C9, luciferin-H conversion, luminescence; active compounds read high; factor 1 = untreated enzyme, 0 = blocked; P11712; AID 1024; activation factor at 5 µM;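 active means activation factor of 2 or more for CYP2C9 at a 5 µM dose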
CYP2C19 act – activators of human cytochrome P450 2C19 | P33261 | recombinant CYP2C19, luciferin-H EGE luminescence; active compounds read high; 0 = fully inhibited enzyme, 1 = untreated enzyme | activation factor at 5 µM | 96,000 tested, under 10 active | AID 1025;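 active means activation factor of at least 2 at 5 µM in the primary screen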
CYP2C9 inhib – human CYP2C9 inhibition; inhibition, % at 5 µM; CYP2C9 Supersomes, luciferin-H conversion, luminescence; P11712; 96,000 compounds, 20% hits;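 active means blocking of liver enzyme CYP2C9 beyond about 50% at 5 µM, limit read from the data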
Cav3 T inh – human Cav3.2 channel inhibition, primary screen; O95180; Cav3.2-expressing cells, Fluo-4 calcium fluorescence FDSS; active compounds read low; B-score at 10 µM; 100,000 compounds, 4% hits;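 active means single-dose well whose peak fluorescence ratio is a statistical outlier from its plate by either plate-standardised score or position-corrected B-score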
Target sequence (O95180 whole entry, looked up): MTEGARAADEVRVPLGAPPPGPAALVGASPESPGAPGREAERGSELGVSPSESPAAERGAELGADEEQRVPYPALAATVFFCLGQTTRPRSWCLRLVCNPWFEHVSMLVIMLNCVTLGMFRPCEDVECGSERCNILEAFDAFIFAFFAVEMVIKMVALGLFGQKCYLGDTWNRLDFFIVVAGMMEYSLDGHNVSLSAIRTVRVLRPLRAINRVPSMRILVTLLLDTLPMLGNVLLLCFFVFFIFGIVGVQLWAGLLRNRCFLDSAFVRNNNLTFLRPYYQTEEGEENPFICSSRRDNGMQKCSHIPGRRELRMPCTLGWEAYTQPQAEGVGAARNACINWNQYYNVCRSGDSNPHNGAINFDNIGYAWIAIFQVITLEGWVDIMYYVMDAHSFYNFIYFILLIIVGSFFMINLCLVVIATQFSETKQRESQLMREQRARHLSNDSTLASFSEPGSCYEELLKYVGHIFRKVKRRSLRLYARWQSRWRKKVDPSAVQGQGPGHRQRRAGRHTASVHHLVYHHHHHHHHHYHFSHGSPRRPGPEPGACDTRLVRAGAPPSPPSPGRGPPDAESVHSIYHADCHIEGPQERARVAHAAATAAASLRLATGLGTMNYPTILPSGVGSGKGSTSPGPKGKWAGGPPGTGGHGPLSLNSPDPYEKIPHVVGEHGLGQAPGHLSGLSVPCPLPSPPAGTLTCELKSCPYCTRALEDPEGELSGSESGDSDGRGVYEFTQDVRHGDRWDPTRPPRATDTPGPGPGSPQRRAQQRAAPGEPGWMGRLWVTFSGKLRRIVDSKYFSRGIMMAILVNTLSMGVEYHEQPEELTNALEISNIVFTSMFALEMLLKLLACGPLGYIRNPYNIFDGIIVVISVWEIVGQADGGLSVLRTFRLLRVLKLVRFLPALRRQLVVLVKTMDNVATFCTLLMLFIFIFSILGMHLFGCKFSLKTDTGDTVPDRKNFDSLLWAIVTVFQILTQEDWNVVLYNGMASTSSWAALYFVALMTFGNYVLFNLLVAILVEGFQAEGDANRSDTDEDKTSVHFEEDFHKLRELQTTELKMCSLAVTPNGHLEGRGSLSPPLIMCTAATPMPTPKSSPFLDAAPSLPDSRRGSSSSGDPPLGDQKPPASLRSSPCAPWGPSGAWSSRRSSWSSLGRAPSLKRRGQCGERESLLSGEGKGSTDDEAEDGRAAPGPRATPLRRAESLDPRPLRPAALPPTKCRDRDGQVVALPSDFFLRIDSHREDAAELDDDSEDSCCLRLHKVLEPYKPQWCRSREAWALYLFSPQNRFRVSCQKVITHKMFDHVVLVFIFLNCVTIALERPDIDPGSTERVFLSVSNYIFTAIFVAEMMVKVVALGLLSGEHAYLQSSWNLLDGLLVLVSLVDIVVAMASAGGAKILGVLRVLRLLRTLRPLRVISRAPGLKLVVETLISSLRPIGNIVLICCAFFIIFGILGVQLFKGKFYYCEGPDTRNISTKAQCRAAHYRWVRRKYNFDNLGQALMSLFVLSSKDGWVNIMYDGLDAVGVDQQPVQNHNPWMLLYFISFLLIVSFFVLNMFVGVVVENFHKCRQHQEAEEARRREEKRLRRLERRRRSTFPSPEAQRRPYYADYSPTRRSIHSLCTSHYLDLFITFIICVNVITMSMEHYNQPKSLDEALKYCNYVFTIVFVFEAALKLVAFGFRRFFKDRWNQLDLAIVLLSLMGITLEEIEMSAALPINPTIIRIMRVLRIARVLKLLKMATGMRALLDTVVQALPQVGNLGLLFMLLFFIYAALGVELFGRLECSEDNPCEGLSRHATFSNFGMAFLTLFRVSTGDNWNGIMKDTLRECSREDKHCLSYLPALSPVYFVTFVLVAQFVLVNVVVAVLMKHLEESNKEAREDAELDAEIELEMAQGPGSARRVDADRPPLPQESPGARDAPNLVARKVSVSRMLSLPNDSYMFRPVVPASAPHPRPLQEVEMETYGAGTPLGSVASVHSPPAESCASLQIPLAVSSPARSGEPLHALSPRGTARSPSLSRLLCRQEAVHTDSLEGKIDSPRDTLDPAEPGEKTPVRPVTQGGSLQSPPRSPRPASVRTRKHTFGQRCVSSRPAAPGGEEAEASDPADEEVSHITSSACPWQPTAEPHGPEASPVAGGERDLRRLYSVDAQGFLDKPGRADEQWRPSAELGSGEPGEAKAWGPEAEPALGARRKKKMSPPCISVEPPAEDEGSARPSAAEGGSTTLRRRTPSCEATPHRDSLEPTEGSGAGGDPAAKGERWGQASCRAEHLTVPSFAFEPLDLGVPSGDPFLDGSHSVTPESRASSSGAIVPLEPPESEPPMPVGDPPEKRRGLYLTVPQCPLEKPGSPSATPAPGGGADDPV
Hits are given with their value; 0 = inactive; - = not tested or not shown.

SMILES | CYP2C19 inh | CYP2C9 activ | CYP2C19 act | CYP2C9 inhib | Cav3 T inh
CCOC(=O)Nc1c(O)ccc2oc(C)c(-c3ccccc3)c12 | 0 | 0 | 0 | 0 | -
O=C(O)CCCNS(=O)(=O)c1ccc(NCc2ccccc2)c(C(=O)O)c1 | 0 | 0 | 0 | 0 | 0
CCOc1ccc(NC(=O)CCn2cccc2)cc1 | 0 | 0 | 0 | 0 | 0
Cc1ccc(C)c(S(=O)(=O)C(C#N)c2nc3ccccc3nc2N2CCOCC2)c1 (stereo not given) | 0 | 0 | 0 | 0 | 0
O=C(NCC1CCCC(CNC(=O)N2CCc3ccccc32)C1)N1CCc2ccccc21 (stereo not given) | 86.4 | 0 | 0 | 98.6 | -4.99
Cc1ccc(/C=C(\C#N)c2nc3ccccc3[nH]2)s1 | 0 | 0 | 0 | 0 | 0
CCOC(=O)c1ccccc1NC(=O)c1ccccc1NS(C)(=O)=O | 55.2 | 0 | 0 | 74.0 | 0
O=C1N/C(=N/N=C/c2ccccc2)SC1(c1ccccc1)c1ccccc1 | 0 | 0 | 0 | 94 | 0
CC(C)Cn1c(SC(C)C(=O)Nc2ccc3c(c2)OCCO3)nc2ccccc2c1=O (stereo not given) | 82.8 | 0 | 0 | 93.2 | 0
CCCN(Cc1cc2cc(C)ccc2[nH]c1=O)S(C)(=O)=O | 88 | 0 | 0 | 73 | 0
O=C1OC(c2ccccc2)C2(CCCC2)C(=O)C12CCCC2 (stereo not given) | 0 | 0 | 0 | 0 | 0
COc1ccccc1C(=O)Nn1c(C2CCC2)nc2ccccc2c1=O | 53.8 | 0 | 0 | 94.6 | 0
COc1ccc(-c2nnn(CC(=O)N(CC(=O)NC3CCCC3)c3cccc(C)c3)n2)cc1OC | 0 | 0 | 0 | 0 | 0
CCN=C1Sc2nc3ccc(OCC)cc3cc2CN1CCOC | 91 | 0 | 0 | 96 | 0
C=CCNC(=S)N1CCN(CCN=CC2=C(O)CC(c3cccs3)CC2=O)CC1 (stereo not given) | 0 | 0 | 0 | 0 | 0
CC(C)N1C(=O)CCC1C(=O)N1CCCc2ccccc21 (stereo not given) | 0 | 0 | 0 | 0 | 0
COCC(=O)N1CCCN(c2nc3c(C)cccc3cc2C#N)CC1 | 64 | 0 | 0 | 0 | 0
O=c1cc(-c2ccccc2)nc(N2CCN(Cc3ccc4c(c3)OCO4)CC2)[nH]1 | 0 | 0 | 0 | 0 | 0
CCOc1cc(S(=O)(=O)n2c(C)nc3ccccc32)ccc1F | 99 | 0 | 0 | 86 | 0
Cc1ccc(OCC(=O)N2CCC(N3CCCCCC3)CC2)cc1 | 0 | 0 | 0 | 0 | 0
COc1cccc(NC(=O)c2ocnc2C)c1 | 0 | 0 | 0 | 0 | 0
CCCOC(=O)C1C2C=CC(C3CC23)C1C(=O)OCC(=O)c1ccccc1 (stereo not given) | 91 | 0 | 0 | 73 | -5.5
Cc1nc2ccc(S(=O)(=O)NC(C(=O)NCc3ccc4c(c3)OCO4)C(C)C)cc2s1 (stereo not given) | 51 | 0 | 0 | 0 | 0
Cc1ccccc1Cn1nc(C)c(NC(=O)c2noc3c2CCc2ccccc2-3)c1C | 57.5 | 0 | 0 | 78.7 | -6.86
CS(=O)(=O)N(Cc1ccccc1)c1ccc(C(=O)N2CCN(c3cccc(Cl)c3)CC2)cc1 | 92 | 0 | 0 | 98 | 0
SMILES | CYP2C19 inh | CYP2C9 activ | CYP2C19 act | CYP2C9 inhib | Cav3 T inh
Cc1nnsc1NC(=O)OCc1ccc(Cl)cc1Cl | 71 | 0 | 0 | 0 | 0
Cc1ccc(NC2c3ncccc3C(=O)N2Cc2ccc(F)cc2)cc1 (stereo not given) | 0 | 0 | 0 | 53 | 0
CCOC(=O)N1CCN(S(=O)(=O)c2cccc3cccnc23)CC1 | 91 | 3.3 | 0 | 0 | 0
O=C(c1ccc(Br)o1)N1CCN(c2ccc3nnc(-c4ccc(F)cc4)n3n2)CC1 | 0 | 0 | 0 | 67 | 0
CCC1=C(OC(=O)N(CC)CC)N2C(=O)OC(=NCCc3c[nH]c4ccccc34)[C@]2(C)[C@H]2C1=CC[C@H]1C(=O)N(C)C(=O)[C@H]12 | - | - | - | - | 0
COCCn1nnnc1C(c1ccccn1)N1CCN(c2cc(C)ccc2C)CC1 (stereo not given) | 83 | 0 | 0 | 70 | 0
Cc1ccc(S(=O)(=O)N2CCCC2C(=O)Nn2cnnc2)cc1 (stereo not given) | 0 | 0 | 0 | 0 | 0
C=CC[N+]1(CC#CCOC(c2ccccc2)c2ccccc2)CCOCC1 | 0 | 0 | 0 | 0 | 0
CC1(C)Cc2c(c(N3CCOCC3)nc3sc(-c4ccc(C(=O)O)o4)c(N)c23)CO1 | - | - | - | - | 0
O=C(COC(=O)c1ccccc1F)c1ccc(-n2nncc2-c2ccco2)cc1 | 0 | 0 | 0 | 0 | 0
Cc1ccnc(SCC(=O)Nc2sc3c(c2C#N)CCCC3)n1 | 0 | 0 | 0 | 0 | 0
O=c1[nH]c(=O)n(C2CCCO2)cc1Br (stereo not given) | 0 | 0 | 0 | 0 | 0
COc1cc(/C=C/C(=O)Nc2cc(C(F)(F)F)ccc2Cl)cc(OC)c1OC | 0 | 0 | 0 | 0 | -5.21
CCCCCOc1ccc(C(=O)NC(C(=O)O)C(C)C)cc1 (stereo not given) | 0 | 0 | 0 | 0 | 0
CC(=O)OC(Cn1ccnc1)c1ccccc1 (stereo not given) | 0 | 0 | 0 | 0 | 0
Cc1ccc(S(=O)(=O)N2CCCCC2C(=O)N2CCN(Cc3ccccc3)CC2)cc1 (stereo not given) | 85 | 2.9 | 0 | 0 | 0
O=C(COC(=O)c1cccs1)NCc1ccccc1 | 92 | 0 | 0 | 0 | 0
Cc1ccc(SCC(=O)N(Cc2nc(-c3ccccc3)no2)C(C)C)cc1 | 76.9 | 0 | 0 | 78.8 | 0
O=c1c2ccccc2nc(CSc2ncnc3nc[nH]c23)n1-c1cccc(C(F)(F)F)c1 | 0 | 0 | 0 | 0 | 0
Cc1ccc(NC(=O)c2ccccc2)s1 | 58 | 0 | 0 | 0 | 0
CCOc1ccc(N2C(=O)CC(N3CCN(c4ccc(C(=O)c5ccncc5)cc4)CC3)C2=O)cc1 (stereo not given) | - | - | - | - | 0
CCOc1ccc(C(=O)NC(=S)N(Cc2ccccc2)Cc2ccccc2)cc1 | 0 | 0 | 0 | 53 | -4.6
CC(C)n1c(=S)[nH]c2c1c(=O)[nH]c(=O)n2C | 0 | 0 | 0 | 0 | 0
O=C(O)c1cc(O)c2c(c1)C(=O)c1cc(O)cc(O)c1C2=O | - | - | - | - | 0
Cc1nccn1S(=O)(=O)c1ccc(Br)cc1Br | 66.3 | 0 | 0 | 0 | 0
SMILES | CYP2C19 inh | CYP2C9 activ | CYP2C19 act | CYP2C9 inhib | Cav3 T inh
O=C(COC(=O)C1CCN(S(=O)(=O)c2cccs2)CC1)c1cc2ccccc2o1 | 0 | 0 | 0 | 0 | 0
CC(=O)Nc1ccc(C(=O)Nc2ccc3c(c2)OCO3)cc1 | 0 | 0 | 0 | 0 | 0
Cc1ccccc1Cn1cc(NC(=O)c2nc3ncccn3n2)cn1 | 0 | 0 | 0 | 0 | 0
COc1ccc(-n2c(SC3CCOC3=O)nc3ccccc32)cc1 (stereo not given) | 51 | 0 | 0 | 0 | 0
CCCCOCCCNC(=O)c1cccs1 | 0 | 0 | 0 | 0 | 0
CCc1cccc(C)c1NC(=O)C(c1ccccc1)N1CCC1=O (stereo not given) | 0 | 0 | 0 | 0 | 0
C#CCn1c(S(=O)(=O)Cc2ccc(OC)cc2)nc(-c2ccccc2)c1-c1ccccc1 | 64 | 0 | 0 | 82 | -5.1
CSc1ccc(CNC2CC2)cc1 | 0 | 0 | 0 | 0 | 0
COc1cccc(C2CC(c3cccs3)Nc3ncnn32)c1 (stereo not given) | 0 | 0 | 0 | 0 | -
COc1ccc(OC)c(N(CC(=O)Nc2ccc3c(c2)OCCO3)S(C)(=O)=O)c1 | 64 | 0 | 0 | 76 | 0
CCn1cc(/C=N/NC(=O)c2ccc3c(c2)OCO3)c(C)n1 | 0 | 0 | 0 | 0 | 0
CC1CCCN(Cc2cnc(Cl)s2)C1 (stereo not given) | 53 | 0 | 0 | 0 | -
COc1ccccc1NC(=O)N1CCN(c2ncccn2)CC1 | 0 | 2.4 | 0 | 0 | 0
OCCN1CCN(C(c2cccs2)c2ccc3cccnc3c2O)CC1 (stereo not given) | 0 | 0 | 0 | 0 | 0
O=c1oc2cc(Oc3ccc(C(F)(F)F)cc3[N+](=O)[O-])ccc2c2c1CCCC2 | - | - | - | - | 0
COc1ccc(CN(CCC#N)C(=S)NC(=O)c2ccccc2)cc1 | 0 | 0 | 0 | 92 | 0
